# Screens as filed in PubChem.
# Six1-Eya2 inh: inhibitors of human Six1/Eya2 interaction; hit rate 0.56% among 360,000; Q15475+O00167; AlphaScreen GST-Six1/His-Eya2 binding, biochemical; hits give low values; activity change, % (no concentration beside the values); AID 651725; in the data active = activity change below about -65%; inconclusive = mostly about -30% to -63%
#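 AlphaScreen luminescence read after one hour at 37 °C in darkness. Pin-transferred compounds met GST-Six1 and His-Eya2 protein (5X stock 250 nM/500 nM) plus glutathione donor and Ni-chelate acceptor beads (5X, 50 ug/mL).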
# DT40 TDP1 CPT: growth inhibition of DT40 Tdp1-/-;hTDP1 cells with camptothecin (screen for TDP1 inhibitors); chicken DT40 Tdp1-/-;hTDP1 cells + 20 nM CPT, ATP luminescence, 48 h; hit rate 12% among 420,000; Potency, µM (highest dose often 46.2 µM), for the others: at the top dose activity change, negative = growth inhibition, actives largely listed as inhibitors; note: potency is the fitted concentration of half-maximal effect; nearly all actives have a fitted effect of over 55% in size
#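 Chicken DT40 Tdp1-/- cells stably complemented with human TDP1 were seeded at 400 cells/well in medium containing 20 nM camptothecin, exposed to pin-transferred compounds, and grown at 37 °C for at least 48 hr. Viability was read as ATP luminescence.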
# TDP1 inh: TDP1 (human) enzyme inhibition; Q9NUW8; AID 485290; hit rate 0.28% among 350,000; Potency, µM (top dose mostly 130 µM), for inactives: top-dose activity change, negative = inhibition, usual class: inhibitors; recombinant TDP1, AlphaScreen DNA substrate cleavage; note: potency is the fitted concentration of half-maximal effect; nearly all actives have a fitted effect of over 40% in size
#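 Tdp1 1 nM final; 15 min RT w/ cpd; substrate 15 nM, 5 min; beads 10 ug/ml, 10 min; AlphaScreen read. Neg ctrl: no enzyme.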
# TDP1 cell noCPT: qHTS for Inhibitors of human tyrosyl-DNA phosphodiesterase 1 (TDP1): qHTS in cells in absence of CPT | DT40 Tdp1-/- hTDP1 cells, no CPT, ATP luminescence, 48 h | Potency, µM (top dose mostly 46.2 µM), without a hit: at the highest dose activity change, negative = growth inhibition, usual class: inhibitors | hit rate 15% among 420,000 | AID 686978, 2013; note: potency is the fitted concentration of half-maximal effect; nearly all actives have a fitted effect of over 55% in size
#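 Chicken DT40 Tdp1-/- cells complemented with human TDP1, screened without camptothecin (DMSO vehicle only), 400 cells/well. Compounds pin-transferred, cells incubated at 37 °C for at least 48 hr. Growth read as ATP-dependent luminescence (CellTiter-Glo, 30 min at RT).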
# IL-1B inflam inh: inflammasome signaling inhibition, IL-1 beta readout | THP-1 LPS/ATP IL-1B secretion, AlphaLISA, 16 h; hits give low values | activity change, % at 57.5 µM | hit rate 4.7% among 360,000; in the data active = activity change below about -50%; inconclusive = mostly about -30% to -49%
#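 Secreted IL-1B measured by AlphaLISA bead assay after 16 h compound exposure of THP-1 cells; compounds (final up to 57.5 uM) added 1 h before LPS (250 ng/mL) and ATP (1.25 mM) stimulation; lower signal means less secretion.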
# CtBP-E1A blk: blocks the CtBP interaction with E1A | AlphaScreen GST-E1A/His-CtBP binding, 1536-well; hits give low values | activity change, % (test concentration not listed) | hit rate 0.49% among 340,000; in the data active = activity change below about -65%; inconclusive = mostly about -30% to -63%
#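 In 5 uL wells, 23 nL compound meets equimolar GST-E1A and His-CtBP (5X stock 125 nM each) for 2 h, 37 °C. Beads (5X, 50 ug/mL) then 1 h, 37 °C, dark.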
# Starred values were filed as active, the others as inactive; u = inconclusive; x = no result given; [ ] = remark or other dose. Rows were chosen to be rich in hits. Some 18% of all compounds tested hit in one or more screens of this group. Unless noted, calls come from the whole dose curve; as a rule, active = well fitted curve in the direction sought with a large enough effect; inconclusive = small, poorly fitted or top-dose-only effect, or another doubt; inactive = no such curve, though single readings can be large; an effect the other way counts as inactive or inconclusive. % is set by controls: 0 for no effect and ±100 for the full control effect.
SMILES,Six1-Eya2 inh,DT40 TDP1 CPT,TDP1 inh,TDP1 cell noCPT,IL-1B inflam inh,CtBP-E1A blk
COc1ccccc1-c1cnn2c(NCc3ccccc3)cc(C)nc12,13,u,x,u,-20,x
CCN(CC)CCNc1ccc(CO)c2sc3ccccc3c(=O)c12,-7,0.58µM*,14%[56.1 µM],1.2µM*,-105*,u
Nc1ccc(/C=C/c2ccnc3ccccc23)c(N)c1,x,10µM*,x,u,x,x
CCCN(c1ccc(C(C)C)cc1)S(=O)(=O)c1ccc2c(c1)oc(=O)n2CC(=O)OCC,x,u,-8%,u,x,x
CC1CCCC(C)N1C(=O)Cn1nnc(-c2ccccc2)n1 (stereo not drawn),-1,-16%,x,11%,0,-5
O=C(NCCS(=O)(=O)N1CCN(c2ccccc2)CC1)c1ccc2c(c1)OCO2,1,7%,-3%,-26%,24,0
COc1cccc(-c2nc3ccc(C(=O)NC(C)Cc4cccnc4)cc3o2)c1 (stereo not drawn),-3,9.2µM*,x,u,u,-13
CC1CCN(S(=O)(=O)c2ccc3c(c2)oc(=O)n3CC(=O)O)CC1,x,-5%,-3%,-9%,x,x
COc1ccc(C(=O)NC(=S)Nc2cc3oc4ccccc4c3cc2OC)cc1,2,-25%,3%,u,21,5
CCN(CC)C(=O)c1cccc(-c2csc(C(NC(C)=O)c3ccccc3)n2)c1 (stereo not drawn),1,u,x,u,6,0
CC(C)c1ccccc1NC(=O)COC(=O)c1c2c(nc3ccccc13)CCN(Cc1ccccc1)C2,-15,u,4%,10µM*,-17,x
CCOC(=O)Cc1cc(=O)n(-c2nc3ccccc3s2)[nH]1,-15,-29%,11%,18µM*,13,-14
COc1ccc(N/C=C\C(=O)c2ccc(Br)cc2)cc1OC,-3,-14%,0%,-23%,-8,2
Oc1ccc(/C=N/N2CCCCC2)c(O)c1O,-11,5.8µM*,x,10µM*,-3,-6
CCc1nn(C(C)C(=O)NCCN2CCN(c3cccc(C)c3C)CC2)c(=O)c2cc3occc3n12 (stereo not drawn),-18,u,5%,16µM*,u,-3
CN(C(=O)c1cccc(NC(=O)C2CCCN(C(=O)OC(C)(C)C)C2)c1)C1CCC1 (stereo not drawn),-9,21µM*,0%,16µM*,u,-6
COC(=O)c1cc2oc3ccccc3c2n1Cc1cccc(C)c1,x,-27%,-7%,u,x,x
NC(=O)CSc1nnc(-c2ccco2)n1-c1ccc(F)cc1,7,-5%,x,u,0,-6
CCc1nc2ccc(C(=O)Nc3ccc(C(N)=O)cc3)cn2c1N(C)CCC(C)C,-14,18µM*,x,23µM*,-23,-11
COc1ccccc1-c1sc2ccccc2c1-c1ccc(OCCN2CCCCC2)cc1,-27,18µM*,6%[56.1 µM],15µM*,-21,u
Cc1ccc(C(=O)OCC(=O)c2c[nH]c3ccccc23)cc1S(=O)(=O)N1CCCCC1,-10,23µM*,-4%,18µM*,19,0
Cc1cc(C)cc(N(C(C)C(=O)NC2CCCC2)S(C)(=O)=O)c1 (stereo not drawn),2,18%,-1%,-1%,-2,2
Cc1ccc(C)c(-n2c(C)cc(/C=N/NC(=O)c3c(C)nc4cc(C)ccn34)c2C)c1,-21,u,5%,21µM*,0,-1
CCCOc1ccc(NC(=O)C2CC(=O)N(C(C)C)C2)cc1 (stereo not drawn),6,7%,1%,-14%,-1,6
O=C1[C@H]2[C@@H](c3ccc(Cl)cc3)N3C(=O)N(c4cccc(Cl)c4)C(=O)[C@@]3(Cc3ccccc3)[C@H]2C(=O)N1C1CCCCC1,-3,10µM*,0%,12µM*,-1,x
SMILES,Six1-Eya2 inh,DT40 TDP1 CPT,TDP1 inh,TDP1 cell noCPT,IL-1B inflam inh,CtBP-E1A blk
Nc1nonc1NC(=O)CSc1ncccc1C(=O)O,1,-10%,4%,-2%,19,13
CCc1nc2sc3c(O)cc(=O)[nH]c3c2cc1C,2,u,-5%,12µM*,-7,-6
COc1cc(CN2CCN(Cc3c[nH]c4ccccc34)CC2CCO)cc(OC)c1 (stereo not drawn),0,13µM*,3%,u,-23,x
O=[N+]([O-])c1ccc(NS(=O)(=O)c2ccc(Cl)c(Cl)c2)cc1,-7,9.2µM*,x,10µM*,-27,-2
COc1ccc(C(OCC(O)CNCCc2ccccc2)c2ccc(OC)cc2)cc1 (stereo not drawn),3,23µM*,x,18µM*,-107*,2
COCC(=O)n1nc(-c2ccccc2)nc1NCc1cccs1,4,13%,5%,-9%,-27,8
CCOc1ccc2ncc(S(=O)(=O)c3ccccc3)c(N3CCN(c4ccccc4)CC3)c2c1,5,15µM*,x,u,15,-1
Cc1cc(C)nc(SCC(=O)Nc2ccc(S(=O)(=O)Nc3cc(C)on3)cc2)n1,-1,-10%,x,-1%,16,7
Cc1ccc(OCc2cc(C(=O)N3CCCC3)no2)cn1,-7,-30%,6%,u,-3,0
CCN1CCN(C(CNS(=O)(=O)c2ccc(C)cc2)c2ccccc2)CC1 (stereo not drawn),2,-14%,x,9%,6,2
CCC(=O)NNc1ncnc2c1cnn2C,14,7%,-4%,16%,51,-6
Cc1cccc(NC(=O)c2c(O)c3ccccc3[nH]c2=O)c1,-11,-25%,x,-10%,19,-14
Cn1c(=O)c2c(ncn2CCOc2ccc(Br)cc2)n(C)c1=O,-8,u,1%,16µM*,42,1
Cc1ccc(C(c2nnnn2Cc2ccccc2)N2CCN(Cc3ccccc3)CC2)cc1 (stereo not drawn),-19,u,7%,16µM*,u,-6
NC(=O)COC(=O)c1ccc(Cl)c(S(=O)(=O)N2CCCCCC2)c1,-1,6%,5%,-18%,19,4
Cc1c(Cl)cccc1NC(=O)CCN1C(=O)c2ccccc2Sc2ncccc21,x,u,3%,u,x,x
CC(=O)Nc1cc(-c2cccc(C(=O)N(C)C)c2)cn2c(-c3ccc(F)c(Cl)c3)cnc12,-6,u,x,u,-30,-2
